# Experimental data reported in ChEMBL document CHEMBL4513216, “Probing the Open Global Health Chemical Diversity Library for Multistage-Active Starting Points for Next-Generation Antimalarials” (ACS Infect Dis, 2020).
# In all, about 69,000 compounds went through this assay and about 8,600 (12%) showed an effect of 50% or more. Many of the other results were omitted from the sample, so strong results are more common in it than they were.
# System: Plasmodium berghei
# Experiment: Screen against P. berghei liver stage (PbLuc), transformed with Luciferase, at 10uM
# Assay type: functional, HepG2
# Conditions: tested at 10 uM
row,Structure (SMILES),INHIBITION
1,NCC1CN(C(=O)c2cccc(-n3cccn3)c2)CCO1 (stereo unspecified),40.5%
2,COCCN1C(=O)[C@]2(CC[C@@H]3CN(C(=O)NC(C)C)C[C@@H]32)N=C1C,57.1%
3,COCCN1C(=O)CCC12CCCN(C(=O)CC1CC1)CC2 (stereo unspecified),-15.9%
4,CCN1C(=O)[C@H]2CN(CC(C)C)C[C@H]2C12CCN(S(C)(=O)=O)CC2,20.1%
5,CSCCC(NC(=O)c1ccc2ccccc2n1)C(=O)NC1CC1 (stereo unspecified),43.7%
6,COCCN1CCN(C=C2NN=C(c3occc3C)O2)CC1,43.4%
7,NCCn1cc(C(=O)NCc2ccccc2Cn2cccn2)nn1,29.4%
8,CC(=O)N1CCC[C@H]1C(=O)NCCCN(C(C)C)S(C)(=O)=O,25.4%
9,Cc1cccc2nc(CN3CCCC3Cn3cncn3)cn12 (stereo unspecified),5.03%
10,O=C(CC1CC1)N1CCO[C@H]2[C@H](OCCCn3cccn3)CC[C@@H]21,55%
11,CCc1nnsc1C(=O)N1CCN(CC(O)CC)CC1 (stereo unspecified),17.8%
12,Cn1cc(CN2CCCC3(CCN(C(=O)c4cnccn4)C3)C2)cn1 (stereo unspecified),49.7%
13,CCC(C)N(Cc1ccsc1)C(=O)c1ccc(CO)cc1 (stereo unspecified),2.7%
14,O=C(NC1CC1)[C@@H]1CCO[C@@H]2CCN(CCc3ccccc3)C[C@@H]21,27.3%
15,CCN(Cc1nc2c(cnn2C)c(=O)[nH]1)c1ccc(F)cc1,29.7%
16,Cn1cc(C(=O)NCC2CCN(C(=O)NC3CC3)CC2)cn1,-16%
17,c1csc(N2CCCN(Cc3noc(C4CC4)n3)CC2)n1,7.67%
18,Nc1cc2c(nn1)CCN(C(=O)CCCC1CCCCC1)C2,70.8%
19,Cc1csc(C(=O)NCCN2CCC(c3cccs3)CC2)c1,68.2%
20,CS(=O)(=O)N1CCN(c2ccnc(N3CCCC3)n2)CC1,50.8%
21,CCN1CC[C@@]2(C(=O)N3CCOCC3)CCN(S(=O)(=O)CC)CC[C@@H]12,17.4%
22,CO[C@@H]1CCN(c2ncc(F)cn2)[C@H]1Cc1cnn(C)c1,28.4%
23,CCN(CCn1cccn1)Cc1nc(-c2ccoc2)oc1C,-31.9%
24,CN(Cc1ccc(C(N)=O)cc1)c1ccc(C(F)(F)F)cn1,1.79%
25,Cc1noc(C)c1CN1C[C@@H]2COC[C@H](C(=O)N3CCCCO3)[C@@H]2C1,50.6%
26,O=C(CO[C@@H]1CC[C@H]2[C@H]1OCCN2CC1CCOCC1)N1CCCC1,11.9%

row,Structure (SMILES),INHIBITION
1,O=C(CN1CCCC(Cn2cncn2)C1)Nc1cccnc1 (stereo unspecified),-43.9%
2,CCCn1ncc(C(=O)N2CCN(C3Cc4ccccc4C3)CC2)c1C,-20.8%
3,O=C(N1CCOCC1)[C@@]12CCO[C@@H]1CCN(CC1CCCC1)C2,53.4%
4,CCN1CC2(CC1=O)CN(C(=O)NC(C)C)CCN(C(=O)C(C)C)C2 (stereo unspecified),30.5%
5,Nc1nccnc1C(=O)NC1CCCN(Cc2c(F)cccc2F)C1 (stereo unspecified),21.8%
6,Cc1nn(C)c(C)c1C1SCC(=O)Nc2c1c(O)nn2C(C)C (stereo unspecified),52.5%
7,CC(C)c1cc(=O)[nH]c(-c2ccccc2CN2CCC(C)(C)C2)n1,29.4%
8,COc1ccc(CNC(=O)N(C)CC(C)(C)O)cc1OC,46.6%
9,CCn1nc(C)c2nnn(CC(=O)Nc3cccc(F)c3)c(=O)c21,15.9%
10,CCc1nc(CCNC(=O)Nc2cccc(C(=O)NC)c2C)cs1,-12.5%
11,CN(C)S(=O)(=O)N1CCCC(c2cccc(Cc3ccc(Cl)cc3)n2)C1 (stereo unspecified),82.7%
12,O=C(NCc1nnc2n1C(C(=O)NC1CC1)CC2)c1ccc(Cl)cc1Cl (stereo unspecified),44.9%
13,CS(=O)(=O)NCc1nnc2n1CCN(Cc1ccccn1)C2,36.9%
14,O=C([C@H]1COC[C@H]2CN(C3CCCC3)C[C@H]21)N1CCCCO1,5.65%
15,CC(C)c1nccc(C2(c3ccccc3Cl)CCNCC2)n1,20.2%
16,CCOc1ccc(Cl)c(C(=O)N2CCN(c3ncccn3)CC2)n1,1.78%
17,CN1CC(=O)N(c2ccsc2)CC12CCN(C(=O)Nc1ccccc1)C2 (stereo unspecified),1.94%
18,O=C1CN(c2ccc(C(=O)N3CCc4ccccc43)cn2)CCN1,49%
19,O=C(O)c1cc2c(nc1-c1ccoc1)CCN(Cc1ccco1)CC2,34.6%
20,Cc1ccc(-c2nc(CN3CCOC(Cn4cccn4)C3)co2)cc1 (stereo unspecified),49.8%
21,CCO[C@H]1C[C@@H](O)C12CCN(C(=O)CC(F)(F)F)CC2,90.2%
22,CNC(=O)c1cnc(C=Cc2cc(OC)c3c(c2)OCCO3)s1,41.4%
23,O=C1NCC[C@]12CN(Cc1cccnc1)C[C@H]2c1ccccc1,-3.77%
24,CCOCC(=O)N1C[C@@H]2CC[C@H]1CN(C(=O)c1ccncc1)C2,-30.7%
25,CCc1ccc(C(=O)N2CCCN(Cc3nccn3CC)CC2)s1,8.47%
